log2 enrichment score data for 59 molecules are collected here from the supplement of paper PMC11555231.

The assay has as its target PADI4, Q9UM07. Description: log2 enrichment score relative to parent PADI4_3 peptide (binding to PADI4); higher = tighter binding than parent. The note with it: CaCl2: 10 mM. Here is the method: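 Deep mutational scan of the cyclic peptide PADI4_3 (ClAc-D-Tyr1 initiator, thioether-cyclised to Cys12, C-terminal Gly plus HA tag, mRNA-displayed). Positions 2-11 were each randomised by NNK codons; Met was reprogrammed as N-methyl-alanine (MeA). One round of equilibrium panning against bead-immobilised human PADI4 (100 nM, 10 mM CaCl2, RT). Log2 enrichment (bound/input frequency) relative to the parent sequence (0 = parent), mean of three independent selections.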

Chain of PADI4, Q9UM07 (Q9UM07 whole entry): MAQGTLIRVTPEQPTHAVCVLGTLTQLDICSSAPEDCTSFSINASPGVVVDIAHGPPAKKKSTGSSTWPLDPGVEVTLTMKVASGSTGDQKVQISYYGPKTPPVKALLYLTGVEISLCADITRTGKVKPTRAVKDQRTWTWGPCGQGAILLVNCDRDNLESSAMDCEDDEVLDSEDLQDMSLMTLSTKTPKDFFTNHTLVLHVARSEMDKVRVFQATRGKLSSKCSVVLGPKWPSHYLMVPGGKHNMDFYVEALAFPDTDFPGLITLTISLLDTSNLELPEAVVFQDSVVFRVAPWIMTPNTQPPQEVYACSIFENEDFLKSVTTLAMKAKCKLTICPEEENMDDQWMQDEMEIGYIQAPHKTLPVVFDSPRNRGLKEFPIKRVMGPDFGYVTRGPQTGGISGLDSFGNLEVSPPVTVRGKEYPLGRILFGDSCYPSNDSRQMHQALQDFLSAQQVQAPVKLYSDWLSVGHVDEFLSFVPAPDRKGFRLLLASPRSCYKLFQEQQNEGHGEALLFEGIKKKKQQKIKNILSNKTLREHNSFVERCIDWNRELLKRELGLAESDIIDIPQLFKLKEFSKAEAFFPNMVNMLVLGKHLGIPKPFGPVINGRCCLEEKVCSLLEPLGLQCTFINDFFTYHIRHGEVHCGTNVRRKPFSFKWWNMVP

B1: PADI4_3_P9Y P9Y (peptide)
chain: YRDHHYRHYKYCG
For the molecule B1, the log2 enrichment score was -2.

B2: PADI4_3_R7W R7W (peptide)
chain: YRDHHYWHPKYCG
On to B2, for which the log2 enrichment score came out at 1.07.

B3: PADI4_3_R7H R7H (peptide)
chain: YRDHHYHHPKYCG
For B3, the log2 enrichment score is -1.29.

B4: PADI4_3_D3F D3F (peptide)
chain: YRFHHYRHPKYCG
For the molecule B4, the log2 enrichment score is -4.36.

B5: PADI4_3_R2H R2H (peptide)
chain: YHDHHYRHPKYCG
Consider B5, for which the log2 enrichment score was -2.21.

B6: PADI4_3_Y11H Y11H (peptide)
chain: YRDHHYRHPKHCG
For B6, the log2 enrichment score is -2.81.

B7: PADI4_3_R2Y R2Y (peptide)
chain: YYDHHYRHPKYCG
With B7, the log2 enrichment score is -2.62.

B8: PADI4_3_P9V P9V (peptide)
chain: YRDHHYRHVKYCG
For B8, the log2 enrichment score was -1.8.

B9: PADI4_3_H4F H4F (peptide)
chain: YRDFHYRHPKYCG
For the molecule B9, the log2 enrichment score was -3.79.

B10: PADI4_3_Y6W Y6W (peptide)
chain: YRDHHWRHPKYCG
For B10, the log2 enrichment score was -2.2.

B11: PADI4_3_R7P R7P (peptide)
chain: YRDHHYPHPKYCG
As for B11, the log2 enrichment score was -4.46.

B12: PADI4_3_H8W H8W (peptide)
chain: YRDHHYRWPKYCG
As for B12, the log2 enrichment score is -3.81.

B13: PADI4_3_P9W P9W (peptide)
chain: YRDHHYRHWKYCG
Regarding B13, the log2 enrichment score is -2.

B14: PADI4_3_Y11F Y11F (peptide)
chain: YRDHHYRHPKFCG
As for B14, the log2 enrichment score was -2.66.

B15: PADI4_3_Y6H Y6H (peptide)
chain: YRDHHHRHPKYCG
As to B15, the log2 enrichment score is 0.321.

B16: PADI4_3_Y6P Y6P (peptide)
chain: YRDHHPRHPKYCG
With B16, the log2 enrichment score was -2.49.

B17: PADI4_3_H8F H8F (peptide)
chain: YRDHHYRFPKYCG
Regarding B17, the log2 enrichment score is -3.69.

B18: PADI4_3_K10W K10W (peptide)
chain: YRDHHYRHPWYCG
As to B18, the log2 enrichment score was -0.93.

B19: PADI4_3_H8P H8P (peptide)
chain: YRDHHYRPPKYCG
Consider B19, for which the log2 enrichment score was -4.28.

B20: PADI4_3_H4W H4W (peptide)
chain: YRDWHYRHPKYCG
Consider B20, for which the log2 enrichment score was -3.44.

B21: PADI4_3_R2P R2P (peptide)
chain: YPDHHYRHPKYCG
On to B21, for which the log2 enrichment score is -2.67.

B22: PADI4_3_Y6V Y6V (peptide)
chain: YRDHHVRHPKYCG
Turning to B22, the log2 enrichment score was -2.3.

B23: PADI4_3_Y6Y Y6Y (peptide)
chain: YRDHHYRHPKYCG
Turning to B23, the log2 enrichment score stood at 0.

B24: PADI4_3_R7F R7F (peptide)
chain: YRDHHYFHPKYCG
Take B24: the log2 enrichment score was -0.962.

B25: PADI4_3_Y11P Y11P (peptide)
chain: YRDHHYRHPKPCG
B25: the log2 enrichment score was -4.34.

B26: PADI4_3_H5P H5P (peptide)
chain: YRDHPYRHPKYCG
Consider B26, for which the log2 enrichment score was -3.95.

B27: PADI4_3_K10F K10F (peptide)
chain: YRDHHYRHPFYCG
Consider B27, for which the log2 enrichment score was -0.468.

B28: PADI4_3_Y11Y Y11Y (peptide)
chain: YRDHHYRHPKYCG
With B28, the log2 enrichment score is 0.

B29: PADI4_3_K10P K10P (peptide)
chain: YRDHHYRHPPYCG
Regarding B29, the log2 enrichment score was -3.67.

B30: PADI4_3_P9F P9F (peptide)
chain: YRDHHYRHFKYCG
Consider B30, for which the log2 enrichment score is -2.05.

B31: PADI4_3_D3W D3W (peptide)
chain: YRWHHYRHPKYCG
Consider B31, for which the log2 enrichment score is -3.57.

B32: PADI4_3_P9H P9H (peptide)
chain: YRDHHYRHHKYCG
Take B32: the log2 enrichment score was -2.06.

B33: PADI4_3_K10Y K10Y (peptide)
chain: YRDHHYRHPYYCG
Regarding B33, the log2 enrichment score is -0.51.

B34: PADI4_3_H8V H8V (peptide)
chain: YRDHHYRVPKYCG
For the molecule B34, the log2 enrichment score is -3.3.

B35: PADI4_3_H4Y H4Y (peptide)
chain: YRDYHYRHPKYCG
As to B35, the log2 enrichment score was -3.97.

B36: PADI4_3_R7Y R7Y (peptide)
chain: YRDHHYYHPKYCG
On to B36, for which the log2 enrichment score was -0.78.

B37: PADI4_3_H4V H4V (peptide)
chain: YRDVHYRHPKYCG
On to B37, for which the log2 enrichment score is -2.6.

B38: PADI4_3_Y11W Y11W (peptide)
chain: YRDHHYRHPKWCG
Take B38: the log2 enrichment score was -2.51.

B39: PADI4_3_K10V K10V (peptide)
chain: YRDHHYRHPVYCG
For the molecule B39, the log2 enrichment score was determined as 2.58.

B40: PADI4_3_K10H K10H (peptide)
chain: YRDHHYRHPHYCG
For the molecule B40, the log2 enrichment score was -1.

B41: PADI4_3_Y11V Y11V (peptide)
chain: YRDHHYRHPKVCG
B41: the log2 enrichment score is -4.2.

B42: PADI4_3_H5H H5H (peptide)
chain: YRDHHYRHPKYCG
B42: the log2 enrichment score came to 0.

B43: PADI4_3_D3P D3P (peptide)
chain: YRPHHYRHPKYCG
B43: the log2 enrichment score was -2.96.

B44: PADI4_3_R2F R2F (peptide)
chain: YFDHHYRHPKYCG
B44: the log2 enrichment score was -2.57.

B45: PADI4_3_D3V D3V (peptide)
chain: YRVHHYRHPKYCG
With B45, the log2 enrichment score is -3.7.

B46: PADI4_3_R2V R2V (peptide)
chain: YVDHHYRHPKYCG
In the case of B46, the log2 enrichment score is -1.2.

B47: PADI4_3_P9P P9P (peptide)
chain: YRDHHYRHPKYCG
Regarding B47, the log2 enrichment score came to 0.

B48: PADI4_3_H4P H4P (peptide)
chain: YRDPHYRHPKYCG
B48: the log2 enrichment score was -2.66.

B49: PADI4_3_H5Y H5Y (peptide)
chain: YRDHYYRHPKYCG
Consider B49, for which the log2 enrichment score is -4.14.

B50: PADI4_3_R2W R2W (peptide)
chain: YWDHHYRHPKYCG
As to B50, the log2 enrichment score is -2.67.

B51: PADI4_3_H5W H5W (peptide)
chain: YRDHWYRHPKYCG
In the case of B51, the log2 enrichment score was -4.12.

B52: PADI4_3_H5F H5F (peptide)
chain: YRDHFYRHPKYCG
For the molecule B52, the log2 enrichment score is -4.31.

B53: PADI4_3_R7V R7V (peptide)
chain: YRDHHYVHPKYCG
B53: the log2 enrichment score is -1.6.

B54: PADI4_3_D3Y D3Y (peptide)
chain: YRYHHYRHPKYCG
Consider B54, for which the log2 enrichment score was -3.73.

B55: PADI4_3_H8H H8H (peptide)
chain: YRDHHYRHPKYCG
For the molecule B55, the log2 enrichment score was 0.

B56: PADI4_3_Y6F Y6F (peptide)
chain: YRDHHFRHPKYCG
Consider B56, for which the log2 enrichment score was -0.749.

B57: PADI4_3_H4L H4L (peptide)
chain: YRDLHYRHPKYCG
For the molecule B57, the log2 enrichment score is -1.52.

B58: PADI4_3_H5V H5V (peptide)
chain: YRDHVYRHPKYCG
With B58, the log2 enrichment score is -3.

B59: PADI4_3_H8Y H8Y (peptide)
chain: YRDHHYRYPKYCG
With B59, the log2 enrichment score was -3.56.
